Data as given in PubChem BioAssay (EPA / NIEHS).
Activity calls are given as the source filed them. Rule for the calls: active = hit-call score of the fitted dose curve at least 0.9, where 1 is the maximum; inactive = score below 0.9.

Legend:
Conditions in all cases: mRNA level, 48 h; actives raise or lower the signal
[1] = read-out: Potassium channel subfamily K member 1 (KCNK1), KCNK1 (gene 3775); assay: LTEA_HepaRG_KCNK1: Life Technologies and Expression Analysis (LTEA) Assay for Potassium channel subfamily K member 1 (KCNK1) using HepaRG (AID 2283511)
Method in brief: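 Gain or loss of KCNK1 mRNA is the read-out, quantified by qRT-PCR against three housekeeping genes after 48 h chemical treatment of human HepaRG liver cells. Concentrations ran from 100 uM downward in half-log steps, vehicle 0.5% DMSO.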

[2] = read-out: Keratin 19 (KRT19), KRT19 (gene 3880); assay: LTEA_HepaRG_KRT19: Life Technologies and Expression Analysis (LTEA) Assay for Keratin 19 (KRT19) using HepaRG (AID 2283512)
Method in brief: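 Readout is qRT-PCR of KRT19 mRNA, normalized to ACTB, GAPDH and POLR2A, from HepaRG cells treated 48 h with eight-point half-log dilutions topping at 100 uM. Activity in either direction is scored relative to 0.5% DMSO vehicle.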

[3] = read-out: JUN Transcription Factor, JUN (gene 3725); assay: LTEA_HepaRG_JUN: Life Technologies and Expression Analysis (LTEA) Assay for JUN Transcription Factor using HepaRG (AID 2283513)
Method in brief: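 Cells plated 48 h, medium switched to serum-free induction medium, then dosed 48 h (100 uM top, half-log dilutions, 0.5% DMSO). RNA isolated; JUN measured by qRT-PCR against three housekeeping genes; gain or loss fitted relative to DMSO.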

[4] = read-out: Lipase C (LIPC), LIPC (gene 3990); assay: LTEA_HepaRG_LIPC: Life Technologies and Expression Analysis (LTEA) Assay for Lipase C (LIPC) using HepaRG (AID 2283514)
Method in brief: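 Read-out is LIPC transcript level by TaqMan qRT-PCR, normalized to three housekeeping genes, after 48 h chemical treatment of human HepaRG liver cells. Curves span eight concentrations topping at 100 uM; activity in either direction scored relative to 0.5% DMSO.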

[5] = read-out: Lipoprotein lipase (LPL), LPL (gene 4023); assay: LTEA_HepaRG_LPL: Life Technologies and Expression Analysis (LTEA) Assay for Lipoprotein lipase (LPL) using HepaRG (AID 2283515)
Method in brief: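 Read-out is LPL transcript level by qRT-PCR, normalized to three housekeeping genes and fitted bidirectionally against the DMSO control. Human HepaRG cells received chemicals for 48 h at up to 100 uM.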

[6] = read-out: MicroRNA 122 (MIR122), gene 406906; assay: LTEA_HepaRG_MIR122: Life Technologies and Expression Analysis (LTEA) Assay for MicroRNA 122 (MIR122) using HepaRG (AID 2283516); note: the transcript read is the microRNA miR-122
Method in brief: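 HepaRG plated 48 h, switched to serum-free induction medium, then treated in duplicate for 48 h (100 uM top, half-log steps, 0.5% DMSO vehicle). RNA isolated, qRT-PCR performed, concentration-response fitted both directions relative to DMSO.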

[7] = read-out: matrix metalloproteinase-10 (MMP10), MMP10 (gene 4319); assay: LTEA_HepaRG_MMP10: Life Technologies and Expression Analysis (LTEA) Assay for matrix metalloproteinase-10 (MMP10) using HepaRG (AID 2283517)
Method in brief: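 Gain or loss of MMP10 mRNA is fitted relative to the 0.5% DMSO vehicle. The human hepatic line HepaRG receives a 48-hour serum-free exposure, in duplicate, with a maximum concentration of 100 uM.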

[8] = read-out: MYC, MYC (gene 4609); assay: LTEA_HepaRG_MYC: Life Technologies and Expression Analysis (LTEA) Assay for MYC using HepaRG (AID 2283518)
Method in brief: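 Expression changes were scored by TaqMan qRT-PCR with ACTB, GAPDH and POLR2A normalization. Cultures in serum-free induction medium received duplicate 8-point concentration series, highest 100 uM, for 48 h; DMSO (0.5%) served as baseline.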

[9] = read-out: matrix metalloproteinase-3 (MMP3), MMP3 (gene 4314); assay: LTEA_HepaRG_MMP3: Life Technologies and Expression Analysis (LTEA) Assay for matrix metalloproteinase-3 (MMP3) using HepaRG (AID 2283519)
Method in brief: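 HepaRG, human; 48 h dosing, 8 conc. (max 100 uM, half-log), duplicate, 0.5% DMSO. Readout: MMP3 transcript by Fluidigm TaqMan qRT-PCR, ACTB/GAPDH/POLR2A-normalised. Gain or loss fitted vs DMSO.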

[10] = read-out: Paternally Expressed 10 (PEG10), PEG10 (gene 23089); assay: LTEA_HepaRG_PEG10: Life Technologies and Expression Analysis (LTEA) Assay for Paternally Expressed 10 (PEG10) using HepaRG (AID 2283520)
Method in brief: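 HepaRG, 48 h post-plating → serum-free induction medium → 48 h chemical exposure (duplicate, 8-pt, max 100 uM, half-log, 0.5% DMSO) → lysis in RLT → TaqMan qRT-PCR for PEG10, ACTB/GAPDH/POLR2A normalisation.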

[11] = read-out: Nuclear factor NF-kappa-B p105 subunit (Homo sapiens) (UniProt P19838); assay: LTEA_HepaRG_NFKB1: Life Technologies and Expression Analysis (LTEA) Assay for Nuclear Factor Kappa B Subunit 1 (NFKB1) using HepaRG (AID 2283521);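 note: differentiated human HepaRG liver cells in serum-free induction medium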
Method in brief: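 NFKB1 transcript was measured by TaqMan qRT-PCR on Fluidigm arrays, normalised to three housekeeping genes and fitted in both directions against 0.5% DMSO. HepaRG cells were dosed in duplicate for 48 h in serum-free induction medium, eight half-log steps from 100 uM.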

[12] = read-out: Protein phosphatase 2A (PPP2R4), PTPA (gene 5524); assay: LTEA_HepaRG_PPP2R4: Life Technologies and Expression Analysis (LTEA) Assay for Protein phosphatase 2A (PPP2R4) using HepaRG (AID 2283522)
Method in brief: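 Readout is PPP2R4 transcript level by microfluidic qRT-PCR after 48 h chemical treatment of human HepaRG liver cells. Concentrations spanned 100 uM downward in half-log steps; gain or loss of signal was fitted relative to DMSO.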

[13] = read-out: Phosphatase and tensin (PTEN), PTEN (gene 5728); assay: LTEA_HepaRG_PTEN: Life Technologies and Expression Analysis (LTEA) Assay for Phosphatase and tensin (PTEN) using HepaRG (AID 2283523)
Method in brief: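 Read-out is PTEN transcript level by multiplexed TaqMan qRT-PCR after 48 h chemical treatment of human HepaRG cultures in serum-free induction medium. Concentrations spanned 100 uM downward in half-log steps, 0.5% DMSO throughout; activity fitted in both directions against vehicle.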

[14] = read-out: solute carrier (SLC22A1), SLC22A1 (gene 6580); assay: LTEA_HepaRG_SLC22A1: Life Technologies and Expression Analysis (LTEA) Assay for solute carrier (SLC22A1) using HepaRG (AID 2283524);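 for AC50: differentiated human HepaRG liver cells in serum-free induction medium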
Method in brief: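 HepaRG (human liver line), 48 h dosing in serum-free induction medium; 8 conc., half-log down from 100 uM, 0.5% DMSO vehicle, duplicates. Endpoint: SLC22A1 mRNA, qRT-PCR, housekeeping-normalized; gain/loss fit vs DMSO.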

[15] = read-out: Pyruvate Dehydrogenase Kinase 4 (PDK4), PDK4 (gene 5166); assay: LTEA_HepaRG_PDK4: Life Technologies and Expression Analysis (LTEA) Assay for Pyruvate Dehydrogenase Kinase 4 (PDK4) using HepaRG (AID 2283525)
Method in brief: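 In this multiplexed human HepaRG expression assay, cells are treated 48 h with test chemicals across an eight-point range starting at 100 uM. PDK4 mRNA changes, normalized to ACTB/GAPDH/POLR2A, are fitted in both directions relative to vehicle.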

[16] = read-out: Nuclear factor erythroid 2-related factor 2 (Homo sapiens) (UniProt Q16236); assay: LTEA_HepaRG_NFE2L2: Life Technologies and Expression Analysis (LTEA) Assay for Nuclear factor erythroid 2-related factor 2 (NFE2L2) Transcription Factor using HepaRG (AID 2283527)
Method in brief: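 Transcript level of NFE2L2 is the read-out, measured by microfluidic TaqMan qRT-PCR and normalized to three housekeeping genes. Human HepaRG cultures received test chemical for 48 h at up to 100 uM in half-log steps. Gain or loss of signal is fitted relative to 0.5% DMSO.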

[17] = read-out: succinate dehydrogenase complex iron sulfur subunit B (SDHB), SDHB (gene 6390); assay: LTEA_HepaRG_SDHB: Life Technologies and Expression Analysis (LTEA) Assay for succinate dehydrogenase complex iron sulfur subunit B (SDHB) using HepaRG (AID 2283528)
Method in brief: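 SDHB transcript level read by TaqMan qRT-PCR, housekeeping-normalised (ACTB, GAPDH, POLR2A), after 48 h chemical treatment of plated HepaRG cells; eight concentrations top 100 uM, half-log steps, 0.5% DMSO, duplicates; fitted both directions against DMSO.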

[18] = read-out: Signal transducer and activator of transcription 3 (Homo sapiens) (UniProt P40763); assay: LTEA_HepaRG_STAT3: Life Technologies and Expression Analysis (LTEA) Assay for Signal transducer and activator of transcription (STAT3) using HepaRG (AID 2283529)
Method in brief: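 Read-out is STAT3 mRNA level by qRT-PCR, normalized to three housekeeping genes, in human HepaRG liver cells treated for 48 h. Concentrations ran from 100 uM downward in half-log steps; curves were fitted for gain or loss relative to 0.5% DMSO.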

[19] = read-out: solute carrier (SLCO1B1), SLCO1B1 (gene 10599); assay: LTEA_HepaRG_SLCO1B1: Life Technologies and Expression Analysis (LTEA) Assay for solute carrier (SLCO1B1) using HepaRG (AID 2283530)
Method in brief: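 Human HepaRG cultures treated for 48 h with an eight-concentration half-log series topping at 100 uM; SLCO1B1 measured by qRT-PCR and fitted bidirectionally relative to DMSO.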

[20] = read-out: NAD(P)H dehydrogenase [quinone] 1 (NQO1), NQO1 (gene 1728); assay: LTEA_HepaRG_NQO1: Life Technologies and Expression Analysis (LTEA) Assay for NAD(P)H dehydrogenase [quinone] 1 (NQO1) using HepaRG (AID 2283526)
Method in brief: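 HepaRG, 48 h post-plating → serum-free induction medium → test chemical 48 h (duplicate, 100 uM top, half-log x8, 0.5% DMSO) → RNA isolation → qRT-PCR, ACTB/GAPDH/POLR2A normalization; bidirectional curve fit vs DMSO baseline.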

Measured: AC50

Sequence of Signal transducer and activator of transcription 3 (Homo sapiens) (P40763 whole entry, looked up): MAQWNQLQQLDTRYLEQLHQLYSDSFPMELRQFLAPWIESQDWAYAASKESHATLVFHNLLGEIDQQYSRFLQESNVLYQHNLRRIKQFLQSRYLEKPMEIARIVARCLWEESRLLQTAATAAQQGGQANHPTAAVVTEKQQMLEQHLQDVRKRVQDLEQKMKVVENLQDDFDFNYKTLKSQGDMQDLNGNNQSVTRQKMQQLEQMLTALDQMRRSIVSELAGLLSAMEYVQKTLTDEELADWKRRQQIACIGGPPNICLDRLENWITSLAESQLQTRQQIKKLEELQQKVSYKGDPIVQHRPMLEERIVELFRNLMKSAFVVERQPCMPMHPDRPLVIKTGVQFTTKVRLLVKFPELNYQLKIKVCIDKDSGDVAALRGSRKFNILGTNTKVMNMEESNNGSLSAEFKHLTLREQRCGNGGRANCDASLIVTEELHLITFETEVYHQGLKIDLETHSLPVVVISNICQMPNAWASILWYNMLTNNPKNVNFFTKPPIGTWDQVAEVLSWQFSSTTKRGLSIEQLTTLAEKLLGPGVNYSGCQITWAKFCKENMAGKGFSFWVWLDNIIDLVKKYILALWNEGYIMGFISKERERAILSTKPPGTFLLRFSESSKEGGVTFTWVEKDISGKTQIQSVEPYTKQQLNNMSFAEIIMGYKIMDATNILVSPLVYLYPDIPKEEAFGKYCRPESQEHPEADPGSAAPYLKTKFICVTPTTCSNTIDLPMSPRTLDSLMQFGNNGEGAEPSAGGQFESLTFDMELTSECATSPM
Sequence of Nuclear factor NF-kappa-B p105 subunit (Homo sapiens) (P19838 whole entry, looked up): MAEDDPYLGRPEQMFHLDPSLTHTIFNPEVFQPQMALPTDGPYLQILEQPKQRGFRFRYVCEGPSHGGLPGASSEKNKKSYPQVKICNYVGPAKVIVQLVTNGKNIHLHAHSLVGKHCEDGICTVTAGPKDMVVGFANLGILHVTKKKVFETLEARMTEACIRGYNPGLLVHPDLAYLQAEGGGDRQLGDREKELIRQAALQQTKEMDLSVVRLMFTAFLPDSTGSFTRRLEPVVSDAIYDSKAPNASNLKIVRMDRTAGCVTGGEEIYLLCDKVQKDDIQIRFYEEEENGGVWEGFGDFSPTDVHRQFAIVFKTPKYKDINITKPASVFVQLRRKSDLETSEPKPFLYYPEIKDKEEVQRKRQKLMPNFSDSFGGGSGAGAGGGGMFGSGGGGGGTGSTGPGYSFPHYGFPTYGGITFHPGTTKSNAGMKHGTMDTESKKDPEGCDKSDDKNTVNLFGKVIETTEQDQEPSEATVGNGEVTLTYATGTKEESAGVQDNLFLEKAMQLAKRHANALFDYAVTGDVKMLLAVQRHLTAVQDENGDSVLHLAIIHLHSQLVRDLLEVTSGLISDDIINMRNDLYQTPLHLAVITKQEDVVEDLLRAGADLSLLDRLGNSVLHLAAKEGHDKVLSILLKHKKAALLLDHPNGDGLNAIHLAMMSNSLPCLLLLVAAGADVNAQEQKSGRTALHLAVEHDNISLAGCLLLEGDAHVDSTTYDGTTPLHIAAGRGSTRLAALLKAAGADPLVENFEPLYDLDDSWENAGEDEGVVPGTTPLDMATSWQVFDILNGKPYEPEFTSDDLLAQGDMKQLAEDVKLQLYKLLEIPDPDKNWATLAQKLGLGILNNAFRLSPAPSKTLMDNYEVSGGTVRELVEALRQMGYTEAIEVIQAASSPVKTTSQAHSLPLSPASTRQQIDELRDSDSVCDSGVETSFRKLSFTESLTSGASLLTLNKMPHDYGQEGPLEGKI
Sequence of Nuclear factor erythroid 2-related factor 2 (Homo sapiens) (Q16236 whole entry, looked up): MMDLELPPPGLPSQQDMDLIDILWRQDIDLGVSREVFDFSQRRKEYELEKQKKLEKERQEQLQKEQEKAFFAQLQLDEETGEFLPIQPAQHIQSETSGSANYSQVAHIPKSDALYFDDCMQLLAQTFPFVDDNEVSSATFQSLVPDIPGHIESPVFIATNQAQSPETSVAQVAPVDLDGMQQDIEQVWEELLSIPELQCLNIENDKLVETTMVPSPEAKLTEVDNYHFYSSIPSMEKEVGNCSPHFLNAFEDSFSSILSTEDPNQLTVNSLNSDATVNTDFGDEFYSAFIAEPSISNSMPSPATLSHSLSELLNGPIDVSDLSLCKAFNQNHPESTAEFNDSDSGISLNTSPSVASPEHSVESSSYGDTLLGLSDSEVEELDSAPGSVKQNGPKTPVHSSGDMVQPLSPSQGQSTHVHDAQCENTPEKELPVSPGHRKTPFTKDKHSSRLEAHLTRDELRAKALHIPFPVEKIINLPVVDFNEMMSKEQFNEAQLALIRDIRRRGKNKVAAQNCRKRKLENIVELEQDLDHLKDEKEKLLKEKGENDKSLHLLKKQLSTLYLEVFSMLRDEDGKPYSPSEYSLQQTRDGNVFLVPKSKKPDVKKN

CNC(=O)Oc1cccc2ccccc12
not listed: [20]
inactive: all other assays above

CC(C)NC(=O)N1CC(=O)N(c2cc(Cl)cc(Cl)c2)C1=O
active: [2] 20.3 µM | [4] 10.2 µM | [5] 14.6 µM | [8] 13.2 µM | [14] 21.3 µM | [15] 12.7 µM | [16] 13.1 µM | [18] 5.78 µM | [19] 15.6 µM
inactive: all other assays above

COC(=O)NC(=S)Nc1ccccc1NC(=S)NC(=O)OC
active: [16] 50 µM
not listed: [3]
inactive: all other assays above

CCCCOCN(C(=O)CCl)c1c(CC)cccc1CC
active: [15] 50 µM
inactive: all other assays above

Cc1cc(C)nc(Nc2ccccc2)n1
active: [2] 18.7 µM | [14] 9.92 µM
not listed: [20]
inactive: all other assays above

Clc1cccc(C(Cl)(Cl)Cl)n1
not listed: [11]
inactive: all other assays above
